Bioassay records (PubChem BioAssay)
APP transl inh: APP translation inhibition; SH-SY5Y APP 5'UTR-luciferase reporter, luminescence; inhibition, % at 2 µM; 190,000 tested, 0.82% active; AID 1285;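 active means inhibition above a set limit, derived from the sample mean plus 3 SD, cut at about 45% in these data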
IEC-6 cytotox: IEC-6 cytotoxicity, counter-screen for KLF5 inhibitors; AID 1825; 290,000 tested, 0.78% active; luminescence viability; inhibition, % at 5 µM;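 further: 0% = plate median of test compound wells and 100% = cytotoxic reference compound wells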
Ba/F3 V617F tox: reduce viability of Ba/F3 cells dependent on JAK2V617F | inhibition, % at 5.6 µM | AID 1446 | Ba/F3 EpoR-JAK2V617F viability, ATP luminescence | 220,000 tested, 1.1% active;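 active means inhibition above the campaign mean plus 3 SD over all tested compounds, cut at about 24% in these data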;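 further: cytokine-independent growth of Ba/F3 cells driven by EpoR plus mutant JAK2; 0% = DMSO-treated cells and 100% = JAK inhibitor I control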
BaF3 parental: counter-screen for JAK2V617F inhibitors: parental Ba/F3 viability inhibitors; CellTiter-Glo ATP luminescence; inhibition, % at 5.6 µM; 220,000 tested, 1.1% active; AID 1486;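 active means inhibition above a per-campaign cutoff, the mean inhibition of all tested compounds plus 3 SD, cut at about 27% in these data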;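 further: 0% = DMSO wells and 100% = JAK Inhibitor I control wells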
KLF5 inhibitor: kruppel-like factor 5 inhibition. DLD-1 KLF5 promoter-luciferase reporter, luminescence. inhibition, % at 5 µM. 290,000 tested, 0.23% active;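 active means inhibition above a per-plate limit of that plate's mean compound inhibition plus 3 SD, cut at about 60% in these data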;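 further: 0% = DMSO wells and 100% = LY294002 at 200 µM; higher means less KLF5 promoter-driven luciferase light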
IEC-6 tox confirm: IEC-6 cytotoxicity, confirmation assay; 1,900 tested, 63% active; AID 1907; shares compounds with IEC-6 cytotox; inhibition, % at 5 µM; IEC-6 rat intestinal epithelial viability, luminescence;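 further: 0% = vehicle and 100% = reference cytotoxic drug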
* marks the source's active call; other numbers are inactive results. Compounds with a hit are over-represented: about 1.9% of the library has one in this group of screens. Unless noted, no stated cut-off is given here; in the data, active means inhibition above about 22%; inactive means the rest.

Results for Cc1cc2c(NCCc3ccccc3)ncnc2s1 ?
IEC-6 cytotox: 22.5*; KLF5 inhibitor: -103.1; IEC-6 tox confirm: 22.4*

What do the screens show for `CCOC(=O)N1CCN(C(=O)c2cn(C)c3ccc(S(=O)(=O)N4CCOCC4)cc3c2=O)CC1`?
IEC-6 cytotox: 9.5; KLF5 inhibitor: -17.4

Results for Cc1ccc(Nc2nc(N/N=C\c3ccc4c(c3)OCO4)nc(N3CCOCC3)n2)cc1 ?
APP transl inh: 16.4; IEC-6 cytotox: 49.4*; Ba/F3 V617F tox: 2.5; BaF3 parental: 15.2; KLF5 inhibitor: -49.1; IEC-6 tox confirm: 67.1*

What do the screens show for `Cc1ccc(/C=N/NC(=O)c2c(C)nc3ccc(Br)cn23)cc1`?
IEC-6 cytotox: 68.7*; KLF5 inhibitor: 63.4*; IEC-6 tox confirm: 44.6*

Results for O=C(NCc1cccnc1)c1ccc(NC(=O)c2cccc([N+](=O)[O-])c2)cc1 ?
APP transl inh: 9.7; IEC-6 cytotox: 75.3*; Ba/F3 V617F tox: 20.6; BaF3 parental: 0.1; KLF5 inhibitor: -11.3; IEC-6 tox confirm: 8.1

How did CCC(=O)N(C(=O)CC)N1CCN(c2ccncc2S(=O)(=O)N2CCCCC2)CC1 do in these assays?
IEC-6 cytotox: -4.0; KLF5 inhibitor: 6.7

Results for O=C(NCc1cccnc1)c1ccc([N+](=O)[O-])cc1 ?
APP transl inh: -2.0; IEC-6 cytotox: -2.6; Ba/F3 V617F tox: 1.0; BaF3 parental: 5.8; KLF5 inhibitor: -16.9

How did Cc1cccc(C(=O)N[C@H](C(=O)Nc2cc(S(=O)(=O)N3CCCCC3)ccc2C)C(C)C)c1 do in these assays?
APP transl inh: -0.8; IEC-6 cytotox: -4.3; Ba/F3 V617F tox: -2.6; BaF3 parental: 1.5; KLF5 inhibitor: 10.7

What do the screens show for `COC(=O)C1=C(C)C(c2ccc(OC)cc2OC)NC(=O)N1` (stereo not given)?
APP transl inh: 6.1; IEC-6 cytotox: 4.0; Ba/F3 V617F tox: 4.4; BaF3 parental: 6.9; KLF5 inhibitor: -20.5

How did N/C(CC(=O)NC1CCCCC1)=N\OCC(=O)Nc1ccc(Cl)c(Cl)c1 do in these assays?
IEC-6 cytotox: 7.4; Ba/F3 V617F tox: -0.9; BaF3 parental: -5.9; KLF5 inhibitor: -27.8

Results for COc1cc(NC(=S)N2CCN(S(=O)(=O)c3ccc(C)cc3)CC2)cc(OC)c1 ?
IEC-6 cytotox: 2.9; KLF5 inhibitor: -40.4

What do the screens show for `CC(C)Oc1ccc(C2CC(=O)N(c3cccc(/C=C/C(=O)O)c3)C2=O)cc1` (stereo not given)?
IEC-6 cytotox: 3.8; KLF5 inhibitor: -1.4

What do the screens show for `CCC(=O)N1CCN(c2ccc(NC(=O)c3ccc([N+](=O)[O-])o3)cc2Cl)CC1`?
APP transl inh: 92.5*; IEC-6 cytotox: 67.3*; Ba/F3 V617F tox: 87.8*; BaF3 parental: 60.0*; KLF5 inhibitor: 14.3; IEC-6 tox confirm: 63.3*

How did COc1ccc(NC(=O)/C(Cl)=C(/Cl)S(=O)Cc2ccc(Cl)cc2)cn1 (stereo not given) do in these assays?
APP transl inh: 95.9*; IEC-6 cytotox: 42.1*; Ba/F3 V617F tox: 100.1*; BaF3 parental: 85.8*; KLF5 inhibitor: 27.7; IEC-6 tox confirm: 55.8*

What do the screens show for `CC[n+]1ccccc1/C=C/c1ccc(N(C)C)cc1`?
APP transl inh: -1.6; IEC-6 cytotox: 22.3*; Ba/F3 V617F tox: 99.3*; BaF3 parental: 76.2*; KLF5 inhibitor: 29.6; IEC-6 tox confirm: 22.9*

What do the screens show for `COc1cc2[nH]c(=S)nc(NCc3cccc(Cl)c3)c2cc1OC`?
IEC-6 cytotox: 26.9*; KLF5 inhibitor: -8.5; IEC-6 tox confirm: 7.8

What do the screens show for `CCC1CCCCN1S(=O)(=O)c1ccc(NC(=O)c2nc(S(C)(=O)=O)ncc2Cl)cc1` (stereo not given)?
IEC-6 cytotox: 94.1*; KLF5 inhibitor: 8.4; IEC-6 tox confirm: 21.5

What do the screens show for `COc1cccc(OCc2cc(/C=N/Nc3ccc(C(=O)O)cc3)ccc2OC)c1`?
IEC-6 cytotox: 28.4*; Ba/F3 V617F tox: 9.0; BaF3 parental: -3.1; KLF5 inhibitor: 17.3; IEC-6 tox confirm: 55.3*

How did CC(C)CC(=O)Nc1c2c(nn1-c1cccc(Cl)c1)CS(=O)C2 (stereo not given) do in these assays?
IEC-6 cytotox: -2.4; KLF5 inhibitor: -6.4

What do the screens show for `CCN(CC)c1ccc(/C=C/c2ccc3ccc(OC)cc3[n+]2CC)cc1`?
IEC-6 cytotox: 47.6*; KLF5 inhibitor: 22.3; IEC-6 tox confirm: 31.0*

What do the screens show for `Cn1c2ccccc2c(=O)c2ccc(C#Cc3ccc(N)cc3)cc21`?
IEC-6 cytotox: 36.3*; KLF5 inhibitor: -44.1; IEC-6 tox confirm: 33.4*

Results for O=C1CN(C(=O)c2ccccc2)c2ccccc2N1 ?
APP transl inh: -11.3; IEC-6 cytotox: 10.6; Ba/F3 V617F tox: 1.3; BaF3 parental: 1.7; KLF5 inhibitor: -18.2

Results for COc1ccc(S(=O)(=O)Nc2cc3c(C(C)=O)c(C)oc3c3ccccc23)cc1 ?
APP transl inh: 91.7*; IEC-6 cytotox: 83.3*; Ba/F3 V617F tox: 79.4*; BaF3 parental: 78.2*; KLF5 inhibitor: 52.2; IEC-6 tox confirm: 55.2*

How did O=C(Nc1ccc(N2CCCC2)cc1)c1cc(Cl)ccc1Cl do in these assays?
IEC-6 cytotox: 56.5*; KLF5 inhibitor: -28.3; IEC-6 tox confirm: 27.1*

Results for Cc1ccc(-c2ccnc3c(Br)c(C)nn23)cc1 ?
IEC-6 cytotox: 28.4*; KLF5 inhibitor: -13.7; IEC-6 tox confirm: 19.0

Results for CC1CCCN(C(=O)c2cc(S(=O)(=O)N3CCCCC3)c[nH]2)C1 (stereo not given) ?
IEC-6 cytotox: 0.1; KLF5 inhibitor: -1.4

How did COc1ccc(C2=Nn3c(nnc3-c3ccccc3OC)SC2)cc1OC do in these assays?
APP transl inh: 95.8*; IEC-6 cytotox: 91.8*; Ba/F3 V617F tox: 93.4*; BaF3 parental: 88.7*; KLF5 inhibitor: 55.5; IEC-6 tox confirm: 72.2*

How did CSc1ccccc1NC(=O)COC(=O)CCc1ccccc1 do in these assays?
IEC-6 cytotox: 9.5; KLF5 inhibitor: 5.9

How did COc1ccc(-c2csc(Nc3ncccc3C)n2)cc1OC do in these assays?
APP transl inh: -31.0; IEC-6 cytotox: 3.3; Ba/F3 V617F tox: 1.9; BaF3 parental: 3.9; KLF5 inhibitor: -102.7

What do the screens show for `CN1CCN(c2ccc([N+](=O)[O-])cc2C(=O)c2ccc(Cl)cc2)CC1`?
APP transl inh: 6.1; IEC-6 cytotox: 49.2*; Ba/F3 V617F tox: -3.2; BaF3 parental: 3.9; KLF5 inhibitor: 0.4; IEC-6 tox confirm: 50.0*

Results for Cc1oc2c(cc(NS(=O)(=O)c3ccc(F)cc3)c3ccccc32)c1C(=O)O ?
IEC-6 cytotox: -1.2; KLF5 inhibitor: 5.9

How did CCc1ccc(C2=Nn3c(nnc3-c3cccs3)SC2)cc1 do in these assays?
APP transl inh: -1.3; IEC-6 cytotox: 51.7*; Ba/F3 V617F tox: -2.3; BaF3 parental: 4.2; KLF5 inhibitor: 8.7; IEC-6 tox confirm: 34.7*

What do the screens show for `O=C(Nc1ccc(N2CCCCCC2)cc1)c1ccccc1Cl`?
APP transl inh: -106.6; IEC-6 cytotox: 10.8; Ba/F3 V617F tox: 9.1; BaF3 parental: 3.2; KLF5 inhibitor: -139.3

How did c1ccc(-c2nnc3n2CCCC3)cc1 do in these assays?
APP transl inh: 1.4; IEC-6 cytotox: -5.6; Ba/F3 V617F tox: 1.2; BaF3 parental: 10.3; KLF5 inhibitor: -3.5

Results for Cc1cc(C)c(C)c(S(=O)(=O)NCC(=O)Nc2ccc(F)cc2)c1C ?
IEC-6 cytotox: 5.0; KLF5 inhibitor: -17.6
